The source of these data is PubChem BioAssay (NCI).

SMILES strings stand for the structures. This is part of a sample that, as a whole, favours compounds with a hit. Of some 83,000 tested, about 20% had one in any assay.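 A percent growth of 40 corresponds to 60% growth inhibition; 0 means no net growth; -100 means all cells died. Active threshold: below 10.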 A number with no mark means an inactive call. Calls of active or inactive are those of the source.

Holding throughout (assay): NCI-60 one-dose screen, 48 h (100 = growth as untreated, 0 = no growth, -100 = all killed)
What all share (conditions): 10 µM unless noted

Experiment [1] relates to SR leukemia.
For experiment [2], the system named is RPMI-8226 leukemia.
Experiment [3] relates to OVCAR-8 ovarian.
In experiment [4] the test system is OVCAR-5 ovarian.
Experiment [5] has as its system OVCAR-4 ovarian.
Experiment [6] has as its system SK-OV-3 ovarian.
The test system of experiment [7] is IGROV1 ovarian.
The subject of experiment [8] is OVCAR-3 ovarian.
Experiment [9] deals with HS 578T breast.
Experiment [10] has as its system NCI/ADR-RES ovarian.
The test system of experiment [11] is T-47D breast.
In experiment [12] the test system is MDA-MB-435 melanoma.
The subject of experiment [13] is SW-620 colon.
The test system of experiment [14] is MCF7 breast.
For experiment [15], the system named is HCT-116 colon.
The test system of experiment [16] is HCC-2998 colon.
Experiment [17] has as its system KM12 colon.
Experiment [18] deals with BT-549 breast.

Turning to `O=S(=O)(NCCCNc1nccc(-c2[nH]c(-c3ccccc3)nc2-c2ccc(Cl)c(O)c2)n1)c1cccc2ccccc12`, the growth was 17.8% in [1]; 9.64% (active) in experiment [2]; 27.1% in experiment [3]; 67.1% in experiment [4]; 56.9% in [5]; 68.5% in experiment [6]. Further, the growth is 28.7% in [7]; 18.7% in [8]; 44% in experiment [9]; 34.6% in experiment [10]; 21.9% in experiment [11]; 16.6% in experiment [12]. Besides, the growth in [13] was 34.1%; in experiment [14], 16.4%; in [15], 16.3%; in experiment [16], 70%; in experiment [17] it was 21.5%.
For `CNC(=O)c1cc(N2CCc3cc(NC(=O)Nc4ccc(Cl)c(C(F)(F)F)c4)ccc32)ccn1`, the growth in [1] was 45.8%; in experiment [2], 33.6%; in experiment [3] it was 62.8%; in [4] it was 106%; in experiment [5], 55.9%; in experiment [6], 86.6%. The growth is 57.8% in experiment [7]; 51.9% in experiment [8]; 44.8% in experiment [9]; 55% in [10]; 72.3% in experiment [18]; 53.3% in experiment [12]. For the same compound, the growth in experiment [13] is 88.2%; in experiment [14], 29.8%; in experiment [15] it was 39.4%; in experiment [16] it was 53.7%; in experiment [17] it was 17%.
As to `Cn1ccnc1C(=O)/C=C/c1ccc(CNC(=O)c2ccc(F)cc2)cc1`, the growth in experiment [1] was 8.69% (active); in experiment [2], 13%; in [3], 47.1%; in experiment [4], 17.4%; in experiment [5] it was 42%; in experiment [6], 77.8%. In addition, the growth was 23.1% in experiment [7]; 15.1% in [8]; 40.4% in experiment [9]; 18.9% in experiment [10]; 33.4% in [11]; 44.1% in experiment [12]. In addition, the growth in experiment [13] was 9.37% (active); in experiment [14], 11.6%; in experiment [15] it was 13.2%; in [16], 35.9%; in [17], 22.1%.
For the compound `N=c1c2cc(-c3ccccc3)oc2ncn1/N=C/c1ccc(Cl)cc1`, the growth in experiment [1] is 35.3%; in experiment [2], 80.9%; in experiment [3], 95.7%; in [4] it was 51.7%; in [5] it was 17.1%; in [6] it was 99.7%. For the same compound, the growth in experiment [7] is 53.5%; in [8] it was 6.82% (active); in [9], 81.7%; in experiment [10], 49.6%; in [11] it was 81%; in experiment [18], 105%. The growth in experiment [12] is 72.6%; in [13], 29.5%; in experiment [14], 70.8%; in experiment [15] it was 66.6%; in [17] it was 31%.
